Experimental findings from ChEMBL document CHEMBL1157539, “Thousands of chemical starting points for antimalarial lead identification” (Nature, 2010) are described below.

Each structure is given as a SMILES string.

In the assay the test system is HepG2. Description: GSK_TCMDC: Percent inhibition of human HepG2 cell line. Test compounds present at 10uM. It counts as functional.
Take `CC(C)CC(=O)Nc1cc(=O)[nH]c2nc(-c3ccccc3)nn12`: the Inhibition was found to be 0%. In the case of `COc1ccc2nc(-c3cc(-c4ccc(NC(=O)CN5CCOCC5)cc4)cnc3N)[nH]c2c1` it was 52%; in that of `CCN(CC)CCN(Cc1ccc(-c2ccc(C(F)(F)F)cc2)cc1)C(=O)Cn1c(CCc2ccc(F)cc2)nc(=O)c2sccc21.O=C(O)C(O)C(O)C(=O)O`, 100%; in that of `COc1cc(NCCCNC(=O)c2cc3c(Cl)cc(Cl)cc3[nH]2)nc2ccccc12`, 96%. Turning to `O=C(Nc1ccccc1-c1nc2ccccc2s1)C(Cl)(Cl)Cl`, the Inhibition is listed as 12%. In the case of `O=C(NC1CC1)c1ccc(Nc2nccc(-c3c(-c4cccc(NC(=O)c5c(F)cccc5F)c4)nn4ccccc34)n2)cc1` it was 84%; in that of `COc1ccc2nccc(N3CCN(CCNCc4ccc5c(n4)NC(=O)CO5)CC3)c2c1.Cl`, 18%; in that of `CC(C)(C)c1nn(-c2ccc(Cl)cc2)c2[nH]c(=O)c(CNCc3ccc4c(c3)OCO4)cc12`, 15%. In the case of `Cn1nc(-c2ccc(NC(=O)Nc3ccc4ccccc4c3)c(F)c2)c2cnc(NCCN3CCOCC3)nc21.O=C(O)C(F)(F)F` it was 62%; in that of `Fc1ccc2[nH]c(-c3cccc(-c4ccc(CN5CCN(CCN6CCOCC6)CC5)cc4)c3)nc2c1.O=C(O)C(F)(F)F`, 30%; in that of `NCCCNc1nccc(N2CCc3ncnc(Nc4ccc(OCc5cccc(F)c5)c(Cl)c4)c3C2)n1`, 18%. Next, `O=C(C1CCN(c2nnnn2-c2ccccc2)CC1)N1CCc2ccccc2C1`: 0%; `CCc1ccc(-n2cc(C(=O)c3cc(Br)ccc3O)cc(C#N)c2=O)cc1`: 9%.

As a reminder, the Inhibition is how much of the control response was suppressed. A higher Inhibition goes with a response far below the control.
